FEN1 inhibitor – blocks human flap endonuclease 1; P39748; Recombinant FEN1 flap cleavage, fluorescence, 15 min; Potency, µM (titrated, usually from 114 µM), without a hit: top-dose activity change, negative = inhibition, actives largely listed as inhibitors; hit rate 0.35% among 390,000; AID 588795; also: % is scaled to controls: 0 for no effect and ±100 for the full control effect; nearly all actives have a fitted effect of over 65% in size
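With each library titrated from low to high concentration, compounds met 10 nM FEN1 for 15 min at room temperature before 50 nM substrate was added; readings at 0 and 15 min fed four-parameter Hill curve fits.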
POLK inh – inhibitors of human DNA polymerase kappa | Q9UBT6 | purified Pol kappa, fluorescent DNA synthesis assay, 10 min | Potency, µM (top dose mostly 107 µM), for inactives: at the highest dose activity, negative = inhibition, usual class: inhibitors | hit rate 0.53% among 400,000 | AID 588579; also: % is scaled to controls: 0 for no effect and ±100 for the full control effect
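Activity was followed as the change in fluorescence between reads at 0 and 10 min after starting the reaction with 50 nM substrate. Beforehand, 10 nM polymerase had been preincubated with compound for 15 min at room temperature.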
Pol iota inh – inhibitors of human DNA polymerase iota; Q9UNA4; Pol iota fluorescent replication assay, 10 min; Potency, µM (series often up to 115 µM), for inactives: at the top dose activity, negative = inhibition, usual class: inhibitors; hit rate 1% among 390,000; AID 588590
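Fluorescent replication assay read twice, at 0 min and 10 min after adding 50 nM (final) substrate. Enzyme (10 nM) and compounds were first incubated 15 min at room temperature; enzyme-free buffer wells were negative controls.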
POLH inh – DNA polymerase eta (human) inhibition. recombinant Pol eta, fluorescent DNA replication assay. Potency, µM (highest dose often 114 µM), without a hit: at the highest dose activity change, negative = inhibition, usual class: inhibitors. hit rate 1.2% among 390,000. AID 588591; also: % is scaled to controls: 0 for no effect and ±100 for the full control effect
Target sequence (Q9Y253 whole entry, looked up): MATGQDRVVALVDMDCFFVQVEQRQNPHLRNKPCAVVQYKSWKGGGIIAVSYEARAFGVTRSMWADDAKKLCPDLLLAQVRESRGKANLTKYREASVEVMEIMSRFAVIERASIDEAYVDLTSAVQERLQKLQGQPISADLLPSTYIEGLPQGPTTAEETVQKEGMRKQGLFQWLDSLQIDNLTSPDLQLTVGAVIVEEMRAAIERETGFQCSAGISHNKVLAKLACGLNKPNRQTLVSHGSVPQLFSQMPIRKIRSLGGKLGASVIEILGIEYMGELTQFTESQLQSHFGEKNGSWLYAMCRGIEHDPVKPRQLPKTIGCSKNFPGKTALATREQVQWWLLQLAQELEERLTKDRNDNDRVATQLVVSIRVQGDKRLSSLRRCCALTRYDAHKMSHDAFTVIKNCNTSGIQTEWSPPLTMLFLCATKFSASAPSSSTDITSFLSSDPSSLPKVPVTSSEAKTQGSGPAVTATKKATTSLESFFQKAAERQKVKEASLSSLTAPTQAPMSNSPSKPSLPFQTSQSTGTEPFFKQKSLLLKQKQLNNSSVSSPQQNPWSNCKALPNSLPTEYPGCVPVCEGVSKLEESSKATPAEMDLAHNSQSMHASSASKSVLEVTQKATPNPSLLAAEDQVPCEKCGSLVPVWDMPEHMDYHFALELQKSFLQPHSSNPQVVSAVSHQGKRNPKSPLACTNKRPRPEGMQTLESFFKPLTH
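Pol eta (10 nM) was preincubated with compounds for 15 min at room temperature, after which fluorescent replication substrate (50 nM final) was added to start the reaction. Fluorescence was read kinetically at 0 and 10 min.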
WRN inhibitor – WRN helicase (human) inhibition. Q14191. WRN helicase unwinding, fluorescent forked duplex, kinetic. Potency, µM (titrated, usually from 114 µM), for the others: at the top dose activity change, negative = inhibition, usual class: inhibitors. hit rate 0.46% among 360,000; also: % is scaled to controls: 0 for no effect and ±100 for the full control effect; nearly all actives have a fitted effect of over 55% in size
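Screening of the MLSMR collection measured strand separation of a quenched forked DNA duplex (100 nM) by 20 nM WRN with 2 mM ATP, all final. Compounds were preincubated with enzyme 15 min at room temperature.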
Pol beta inh – DNA polymerase beta (human) inhibition; P06746; Pol beta primer extension/strand displacement, fluorescence kinetic; Potency, µM (series often up to 114 µM), inactives show top-dose activity change, negative = inhibition, most hits filed as inhibitors; hit rate 1.3% among 340,000; AID 485314; also: % is scaled to controls: 0 for no effect and ±100 for the full control effect
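Enzyme-only controls used 10 nM Pol beta; buffer lacking enzyme served as negative control. Compound preincubated 15 min, then 50 nM substrate added; 0 and 10 min reads at room temperature.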
The depositor's hits bear a star; ? = inconclusive; . = not tested or not shown; ! = not active in a repeat; [ ] = dose if it differs, or a comment. A selection: hits, their analogues and other compounds. The true share with any hit is near 2.4%. Calls follow the shape of the dose curve; as a rule, active = well fitted curve in the direction sought with a large enough effect; inconclusive = small, poorly fitted or top-dose-only effect, or another doubt; inactive = no such curve, though single readings can be large; an effect the other way counts as inactive or inconclusive. Potency is read from the fitted curve at half-maximal effect.

SMILES | FEN1 inhibitor | POLK inh | Pol iota inh | POLH inh | WRN inhibitor | Pol beta inh
COc1ccc(-n2c(C)cc(/C=N/Nc3nnc(C)n3N)c2C)cc1 | -12.5% | -15.7% | 22.4µM* | -8.6% | -35.1% | -28.1%
O=C(C=Cc1ccccc1)CC(c1ccccc1)N1CCOCC1 (centres undefined) | -18.3% | -9.2% | 20µM* | ? | -10.0%[11.6 µM] | .
COc1ccc(-n2nnnc2SCC(=O)NC2CC2)cc1 | 34.5% | 4.1% | 4.4% | 89.1µM* | -1.8% | .
COc1ccc(C(CC(=O)N2CCN(c3ccccc3)CC2)c2c(OC)cc(OC)c3c(-c4ccccc4)cc(=O)oc23)cc1 (centres undefined) | . | . | . | . | . | 8.91µM*
Oc1ccc(-c2csc(-c3ccccc3)n2)cc1O | -16.0% | -32.6% | 70.8µM* | -19.8% | ? | 7.94µM*
O=C(COC(=O)/C=C/c1ccc(Br)o1)Nc1ccccc1F | . | . | . | . | . | 25.1µM*
O=C(CN1C(=O)C(=O)N(Cc2ccco2)C1=O)NC1CCCCC1 | 2.3% | ? | ? | 31.6µM* | -8.3%[11.6 µM] | -14.7%
O=C(N/N=C/c1ccc([N+](=O)[O-])s1)c1ccncc1 | -2.6% | -18.1% | ? | 1.7% | -6.8% | -0.8%[57.1 µM]
Cc1oc(-c2cccc(Cl)c2)nc1CN1CCC(C(=O)NCc2ccco2)CC1 | 3.0% | -0.5% | 0.0% | -0.9% | 1.4% | -0.9%
Cc1cc(C)c(S(=O)(=O)Nc2ccc(O)cc2)cc1C | -2.5% | -5.9% | 8.1% | -6.1% | 1.3% | 12.3%
N=C(N)SCc1cccc2c(=O)cc(-c3ccccc3)oc12 | 50.1µM* | -18.9% | -24.7% | . | . | .
N#C/C(=C(/O)CCl)c1nc2c(s1)CCc1ccccc1-2 | ? | -26.7% | ? | 35.5µM* | ? | ?
N#C/C(=C\c1c[nH]c2ccccc12)C(=O)Nc1ncc(Cc2ccc(Cl)cc2Cl)s1 | -6.4% | -6.0% | 4.9% | -11.2% | -9.6% | 27.1%
Cc1cccc(CNC(=O)CN2C(=O)CCn3nc(-c4cn(C)c5ccccc45)cc32)c1 | 3.9% | -9.7%[60.1 µM] | ? | -5.2% | . | 17.8µM*
COc1cc(/C=C2/C(=N)N3C(=NC2=O)SN=C3S(C)(=O)=O)ccc1OC(=O)c1ccco1 | ? | -19.1% | ? | 50.1µM* | -16.5%[11.6 µM] | -7.8%
COc1ccc(NC(=O)C2=CC(c3cccs3)=NS(=O)(=O)N2C)cc1 | -21.8% | 5.2% | 18.5% | -3.7% | -3.4% | 31.6µM*!
Cc1ccc(C)c(NC(=O)Cn2nnc(C(=O)NCc3ccccc3Cl)c2N)c1 | 11.7% | -11.1%[60.1 µM] | ? | -16.1% | . | 35.5µM*
COC(=O)c1ccc(N/N=C/c2cc([N+](=O)[O-])cc(OC)c2O)cc1 | -17.1% | -1.2% | 6.5% | -10.8% | 5.9% | ?
O=C(Nc1ccccc1)OCCOc1cccc(Br)c1 | -0.8% | -8.8% | 124.2% | -24.3% | -4.7% | -2.6%
Cc1ccc(/C(N)=N/OC(=O)c2cccc(Cn3cc(C(F)(F)F)ccc3=O)c2)cc1 | -12.8% | -6.0% | -23.7%[58.9 µM] | -7.3% | -6.5% | 2.9%
Cc1ccc(C(=O)OCC(=O)NC(C)c2ccccc2)s1 (centres undefined) | 1.2% | -10.5% | 17.9% | -6.5% | 4.3% | .
COc1ccccc1NC(=O)CSc1oc(-c2cccs2)nc1S(=O)(=O)c1ccc(Br)cc1 | 0.5% | -13.2% | 1.4% | -17.0% | . | ?
CC1CCCC(NC(=O)COC(=O)c2ccc([N+](=O)[O-])o2)C1C (centres undefined) | ? | -24.0% | ? | -8.9% | 1.9% | .
CC(=O)Nc1nonc1-c1nc2ccccc2n1N(C(C)=O)C(C)=O | 0.6% | -17.1% | ? | ? | -25.3%[57.1 µM] | 35.5µM*
O=C(CCc1nc2sc3c(c2c(=O)[nH]1)CCCC3)Nc1ccccc1Cl | -2.0% | ? | 44.7µM* | ? | ? | .
SMILES | FEN1 inhibitor | POLK inh | Pol iota inh | POLH inh | WRN inhibitor | Pol beta inh
CC(NC(=O)/C(=C/c1cccc([N+](=O)[O-])c1)NC(=O)c1ccco1)C(=O)O (centres undefined) | -2.2% | -11.5% | 16.5% | 0.8% | -15.9% | 6.8%
COC(=O)[C@@H]1C[C@@]2(Br)c3ccccc3N(S(=O)(=O)c3ccccc3)[C@H]2N1C(=O)OC | -4.5% | -1.1% | 89.1µM* | -16.7% | -11.5%[11.6 µM] | .
O=C1/C(=C\c2ccc(Br)o2)SC(=Nc2ccccc2)N1c1ccccc1 | 3.8% | ? | ? | -27.8% | -31.6% | 0.398µM*
CCOc1ccc(-c2nnc(SCc3nc4ccccc4[nH]3)n2N)cc1 | 5.0% | 0.4% | ? | -6.1% | -4.9% | 50.1µM*
CCOc1cccc(NC(=O)CSc2sc3c(O)cc(=O)[nH]c3c2C#N)c1 | -13.9% | 4.5% | 1.5% | -2.7% | -35.6% | -19.7%
Cc1ccc(NC(=O)CSc2nc3nc(C)cc(C)c3c(=O)[nH]2)cc1 | 3.2% | -1.2% | 1.2% | ? | -15.3% | 44.7µM*
Cc1ccc(NC(=O)Cn2cnc3onc(-c4ccc(F)cc4)c3c2=O)c(Cl)c1 | 3.0% | 2.9% | 8.3% | -0.5% | . | 13.7%
NS(=O)(=O)c1ccc(CNC(=O)CSc2nc3ccc(Cl)cc3[nH]2)cc1 | 8.1% | 1.4% | 101.4% | -12.3% | 5.7% | -0.8%
Cc1cc(C)c(C#N)c(N2CCN(CCOc3ccc(Cl)cc3)CC2)n1 | -7.8% | -5.4% | -3.7% | -8.0% | -7.1% | -10.9%
CCOC(=O)N1CCN(S(=O)(=O)c2ccc(OC)c3ccccc23)CC1 | -14.4% | -5.1% | 1.3% | -15.1% | -7.1% | -27.8%
CCCNC(=O)Cn1sc2nc(C)cc(C)c2c1=O | 50.1µM* | 6.1% | 26.5% | -25.6% | -15.2%[11.6 µM] | -0.8%
Nc1ccc2c(c1)C/C(=C/c1ccco1)C2=O | -23.8% | -20.4% | ? | ? | -34.4% | 5.62µM*
CCCCC/C=C\C/C=C\C/C=C\C/C=C\CCCCCC(=O)O | . | 3.4%[19.4 µM] | . | . | . | .
O=C(NCc1ccccn1)c1ccc(Cn2c(=S)[nH]c3ccccc3c2=O)cc1 | 8.5% | -11.2% | 50.1µM* | -17.4% | -7.2% | ?
O=C(Cc1ccc(S(=O)(=O)N2CCOCC2)s1)NCC(=O)Nc1ccccc1Br | 8.3% | 2.9% | 30.0% | -2.6% | 6.6% | .
N/C(=N\O)c1cn(Cc2ccccc2Cl)c2ccccc12 | 0.0% | -7.6% | 113.2% | -20.2% | 0.9% | -13.4%

High-throughput results: PubChem, National Center for Advancing Translational Sciences (NCATS)
